Values joined by “and” are separate entries in the source; they are usually repeats but may differ in a detail not shown here. Identical values can stand only once.

The subject of the experiment is XIP peptide (Xip251-270). Briefly: small-molecule binders of XIP peptide, primary screen, biochemical, small-molecule microarray, fluorescence 635/667 nm, 0.5 µg/mL protein (AID 1183). Particulars: small-molecule microarray binding, fluorescence 635 nm; higher = more signal.
As to `COC(=O)C1=C2N(Cc3ccccc3)C(C)=C(C(=O)OC)[C@@H](c3ccccc3)N2C(=O)[C@](O)(C(=O)OC)C1`, the composite z-score was 0.23 and 0.64.

`CCN1C(=O)[C@H]2[C@H]3[C@H](O)[C@H](O)CC(=NNC(=O)OCc4ccc(OC)cc4)[C@H]3CC[C@H]2C1=O`: the composite z-score is 0.267.

Regarding `C=CCN(C(=O)C1N(C(C)(C)CO)C(=O)C2C(C(=O)O)C3C=CC21O3)C(C)(C)C` (stereo not given), the composite z-score was -0.901 and -0.924.

On to `CC(CO)N1C(=O)[C@@H]2C3C(=O)OCCC=C[C@H]3OC23C=CCN(C(C)(C)C)C(=O)[C@@H]13` (stereo not given in full), for which the composite z-score was -0.947 and -0.179.

Take `C=CCN(Cc1ccccc1)C(=O)C1N(c2c(Cl)cccc2CO)C(=O)C2C(C(=O)O)C3C=CC21O3` (stereo not given): the composite z-score is -2.24 and -0.403.

In the case of `CC(C)=CCCC(C)=CCON=C1C[C@@H](O)[C@@H](O)[C@@H]2[C@@H]3C(=O)N([C@@H](C)c4ccccc4)C(=O)[C@@H]3CC[C@H]12`, the composite z-score came to 0.105.

Consider `CO[C@H]1COC(=O)CC=C[C@@H](C)COC(=O)[C@@H](OCc2ccccc2)C=C[C@@H]1C`, for which the composite z-score was -0.106.

`CC(=O)OC[C@H]1O[C@H](C#CC(C)(C)C)C=C[C@@H]1OC(C)=O`: the composite z-score came to 0.575.

Take `CCOC(=O)C[C@H]1[C@H](OC(=O)c2ccccc2-c2ccccc2)[C@@H](NC(=O)c2ccccc2)c2cc(OCCCO)ccc2N1C(=O)c1ccc2ccccc2n1`: the composite z-score is -0.0343 and 0.393.

On to `C=CCN(CCCC)C(=O)C1N(CCOCCO)C(=O)C2C(C(=O)O)C3C=CC21O3` (stereo not given), for which the composite z-score is 1.07 and -0.932.

Consider `COC(=O)[C@@]1(Cc2ccccc2)[C@H]2c3cc(C(=O)N(C)C)n(Cc4ccc(C)c(F)c4F)c3C[C@H]2CN1C(=O)c1ccccc1`, for which the composite z-score is 0.639 and 0.462.

`COC(=O)C1=C(C)N(Cc2ccccc2)C2=C3C(=O)N(c4ccccc4)C(=O)[C@@H]3[C@@](O)(C(=O)OC)C(=O)N2[C@@H]1c1ccccc1`: the composite z-score was 0.673 and 0.243.

`C=C(C)C(=O)OC[C@@H]1CN2[C@@H](CC[C@@H](C)[C@@H]2c2ccc(Br)cc2)C(=O)O1`: the composite z-score is 0.175.

For `CC(C)=NO[C@@H](C)c1cc(-c2c(C)cc(C)cc2C)no1`, the composite z-score turned out to be 0.303.

With `C=CCN(C(=O)C1N(CCCCCCO)C(=O)C2C(C(=O)O)C3C=CC21O3)C(C)(C)C` (stereo not given), the composite z-score was 0.429 and -1.

In the case of `C=C[C@@H](OC)[C@H](O)c1ccc(OC)c(O)c1`, the composite z-score is -0.531 and -1.37.

For `C=CCN(C(=O)C(c1cccs1)N(C(=O)/C=C\C(=O)O)C(C)(C)CO)c1ccc(OC)cc1` (stereo not given), the composite z-score is -1.17 and -0.372.

`CCOC(=O)CCN1C(=O)[C@H]2[C@H]3[C@H](O)[C@H](O)CC(=NNC(=O)OCC)[C@@H]3CC[C@H]2C1=O`: the composite z-score worked out at 0.466.

In the case of `COC(=O)C1=C(C)N(Cc2ccccc2)C2=C(C(C)=O)C[C@@](O)(C(=O)OC)C(=O)N2[C@@H]1c1ccccc1`, the composite z-score is -0.358 and 0.645.

For `CC(C)=NOCc1ccc(-c2cn([C@@H]3COC[C@H]3O)nn2)cc1`, the composite z-score was -0.149.

For `CCOC(=O)[C@@H]1CC=C2CC1C(=O)N1CCC[C@@H]1[C@H]2O[Si](C)(C)C(C)(C)C` (stereo not given in full), the composite z-score was -1.29 and -0.354.

`C[C@@H]1CC[C@H]2C(=O)O[C@H](CN=[N+]=[N-])CN2[C@H]1c1ccc(Br)cc1`: the composite z-score is 0.183 and 0.186.

With `Cc1cc2c(nc1C)CCCN2CC(O)CN1CCCc2nc(-c3ccc(Br)cc3)ccc21` (stereo not given), the composite z-score is 0.719 and 0.327.

Turning to `COC(=O)C1=C(C)N(Cc2ccccc2)[C@]23O[C@](C(=O)OC)(C(=O)N2[C@@H]1c1ccccc1)[C@H]1C(=O)N(c2ccccc2)C(=O)[C@H]13`, the composite z-score was -0.275 and -0.308.

In the case of `COC(=O)C1=C(C)N(Cc2ccccc2)C2=C3C(=O)N(C)C(=O)[C@@H]3[C@@](O)(C(=O)OC)C(=O)N2[C@@H]1c1ccccc1`, the composite z-score was 0.0447 and 0.0893.

Regarding `CO[C@@H]1COC(=O)[C@H](Cc2ccccc2)NC(=O)CC=C[C@@H](C)[C@H](OC)COC(=O)[C@@H](C)NC(=O)CC=C[C@H]1C`, the composite z-score is 0.499 and 0.535.

On to `CCOC(=O)NN=C1C[C@@H](O)[C@@H](O)[C@@H]2[C@@H]3C(=O)N(Cc4ccccc4)C(=O)[C@@H]3CC[C@@H]12`, for which the composite z-score was determined as 0.0853.

In the case of `C=CCN(C(=O)C1N(c2c(Cl)cccc2CO)C(=O)C2C(C(=O)O)C3C=CC21O3)C(C)(C)C` (stereo not given), the composite z-score was 0.106 and -0.591.

`CO[C@@H]1COC(=O)CC=C[C@H](C)[C@@H](NS(=O)(=O)c2ccc(C)cc2)COC(=O)CC=C[C@@H]1C`: the composite z-score is 0.77 and 0.481.

Turning to `Cc1ccc(S(=O)(=O)OC[C@@H]2CN3[C@@H](CC[C@@H](C)[C@@H]3c3ccc(Br)cc3)C(=O)O2)cc1`, the composite z-score was 0.432 and 0.299.

For the compound `COC(=O)C1=C(C)N(Cc2ccccc2)[C@]23O[C@](C(=O)OC)(C(=O)N2[C@@H]1c1ccccc1)[C@H]1C(=O)N(C)C(=O)[C@H]13`, the composite z-score is 0.706 and -0.282.

Turning to `COC(=O)[C@H](C)NC(=O)CCC1CC(OC(=O)NCCc2ccc(F)cc2)CC2(CCCC(COC(=O)NCCCN3CCCC3=O)O2)O1` (stereo not given in full), the composite z-score is 0.683.

In the case of `C#CCCCON=C1C[C@@H](O)[C@@H](O)[C@@H]2[C@@H]3C(=O)N(C4CCCCC4)C(=O)[C@@H]3CC[C@H]12`, the composite z-score was 0.545.

Take `C=CC[C@@H](O)c1ccc(OCCO)cc1`: the composite z-score is 0.184 and -0.25.

For `C=CCN(C(=O)C(c1cccs1)N(C(=O)/C=C\C(=O)O)c1c(Cl)cccc1CO)c1ccc(OC)cc1` (stereo not given), the composite z-score is -0.457 and -1.04.

For `CCCC[C@@H]1CN2[C@H](c3ccc(Br)cc3)[C@@H](C)CC[C@H]2C(=O)O1`, the composite z-score was -0.322 and -0.118.

Turning to `CO[C@@H]1COC(=O)CC=C[C@H](C)COC(=O)[C@H](C)NC(=O)CC=C[C@H]1C`, the composite z-score was 0.195.

`C[C@@H]1CC[C@H]2C(=O)N3[C@@H](CC[C@@H](C)[C@@H]3c3ccc(-c4ccco4)cc3)C(=O)N2[C@H]1c1ccc(-c2ccco2)cc1`: the composite z-score is 0.827 and 0.789.

With `CCCCCN1CC=CC23O[C@@H]4C=CCCOC(=O)C4[C@H]2C(=O)N(C(C)CO)[C@@H]3C1=O` (stereo not given in full), the composite z-score is 0.675 and 0.445.

`CO[C@H]1COC(=O)CC=C[C@H](C)[C@H](OC)COC(=O)[C@@H](C)COC(=O)CC=C[C@@H]1C`: the composite z-score was 0.602 and -0.337.
